The values below come from PubChem BioAssay (NCATS).

A short description of assay [1]: qHTS drug screen for cell cycle checkpoint inhibitors in PARPi-resistant BRCA-mutant ovarian cancer cell lines. (AID 1963452; calls by dose curve). The following applies: PEO1/OlaR viability, CellTiter-Glo luminescence, 96 h, stronger effect = lower value. The method in brief: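 PEO1, PEO4 and PEO1/OlaR ovarian cancer cells, 600 per well, exposed 96 h at 37C to a dilution series. Viability read by CellTiter-Glo luminescence, normalized to DMSO and empty wells; activity summarized as Z-AUC.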
A general note: In qHTS, concentration-response curves come from the screen itself.

Assay [2] in a line: qHTS for identification of novel therapeutic agents for treatment of microphthalmiaassociated transcription factor (MiT) renal cell carcinoma (RCC) (AID 1963991). The note with it: CellTiter-Glo, 48 h, stronger effect = lower value. The method in brief: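 Curves over 11 concentrations were fitted to CellTiter-Glo luminescence, scaled between empty wells (0%) and DMSO (100%) viability. Cells were UOK109, UOK124 and UOK145 TFE3-fusion RCC lines at 500/well, exposed 48 hours at 37 C.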

Assay [3] is described as follows: qHTS profiling for inhibitors of Plasmodium falciparum proliferation (AID 504749). Further: nearly all actives have a fitted effect of over 60% in size. Further: potency means the concentration at half of the fitted maximal effect.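 On activity, negative = inhibition: 0% = DMSO vehicle and full inhibition = artemisinin control.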 The following applies: P. falciparum in erythrocytes, SYBR Green DNA, 72 h. Put shortly:
(§1)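 P. falciparum-infected erythrocytes (0.3% parasitemia, 2.5% hematocrit) incubated with compound 72 h at 37 C, 5% CO2. Parasite DNA detected by SYBR Green after lysis, overnight at room temperature; normalised to 0.29 uM artemisinin and DMSO.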

The next assay relates to 3D7. The description is as above. The following applies: P. falciparum in erythrocytes, SYBR Green DNA, 72 h; series mostly up to 28.7 µM. The method in brief: as §1
Another assay deals with 7G8. Described as above. The note with it: P. falciparum in erythrocytes, SYBR Green DNA, 72 h; series mostly up to 28.7 µM. The method in brief: as §1
In a further assay the test system is AA1029. Described as above. The following applies: P. falciparum in erythrocytes, SYBR Green DNA, 72 h; series mostly up to 28.7 µM. Put shortly: as §1
Another assay relates to AS120. Described as above. The following applies: P. falciparum in erythrocytes, SYBR Green DNA, 72 h; series mostly up to 28.7 µM. Put shortly: as §1
For another assay, the system named is ATS189. The description is as above. The note with it: P. falciparum in erythrocytes, SYBR Green DNA, 72 h; series mostly up to 28.7 µM. Put shortly:
as §1

Another assay relates to ATS95. The description is as above. The note with it: P. falciparum in erythrocytes, SYBR Green DNA, 72 h; series mostly up to 28.7 µM. The method in brief: as §1
For the next assay, the system named is C2A. Described as above. The following applies: P. falciparum in erythrocytes, SYBR Green DNA, 72 h; series mostly up to 28.7 µM. Put shortly: as §1
The next assay concerns CP185. The description is as above. The note with it: P. falciparum in erythrocytes, SYBR Green DNA, 72 h; series mostly up to 28.7 µM. Put shortly: as §1
Another assay relates to CP191. The assay is described as above. The note with it: P. falciparum in erythrocytes, SYBR Green DNA, 72 h; series mostly up to 28.7 µM. The method in brief:
as §1

Another assay relates to CP217. The assay is described as above. The following applies: P. falciparum in erythrocytes, SYBR Green DNA, 72 h; series mostly up to 28.7 µM. Put shortly:
as §1

The subject of another assay is CP237. Described as above. The following applies: P. falciparum in erythrocytes, SYBR Green DNA, 72 h; series mostly up to 28.7 µM. Put shortly: as §1
For a further assay, the system named is CP194. Described as above. The following applies: P. falciparum in erythrocytes, SYBR Green DNA, 72 h; series mostly up to 28.7 µM. Put shortly:
as §1

In a further assay the test system is CP201. Described as above. The following applies: P. falciparum in erythrocytes, SYBR Green DNA, 72 h; series mostly up to 28.7 µM. The method in brief:
as §1

For another assay, the system named is CP211. The assay is described as above. The note with it: P. falciparum in erythrocytes, SYBR Green DNA, 72 h; series mostly up to 28.7 µM. The method in brief: as §1
In the next assay the test system is CP215. The description is as above. The following applies: P. falciparum in erythrocytes, SYBR Green DNA, 72 h; series mostly up to 28.7 µM. The method in brief: as §1
In another assay the test system is CP192. Described as above. The note with it: P. falciparum in erythrocytes, SYBR Green DNA, 72 h; series mostly up to 28.7 µM. The method in brief: as §1
For the next assay, the system named is CP203. The assay is described as above. The note with it: P. falciparum in erythrocytes, SYBR Green DNA, 72 h; series mostly up to 28.7 µM. The method in brief:
as §1

Setting [4] is: measured here: PEO1 parental Z-AUC.
Setting [5] is: TFE3-RCC UOK109 viability, measured here: UOK109 Z-AUC.
Where [6] appears, read: TFE3-RCC viability, measured here: UOK124 Z-AUC.
The mark [7] stands for this setting: TFE3-RCC viability, measured here: UOK145 Z-AUC.
[8] abbreviates: at 28.7 µM (top of the series), parasite line A.
Where [9] appears, read: at 28.7 µM (top of the series), parasite line B.

The structures appear in SMILES notation. Records with an inconclusive call do not appear. Activity calls are given as the source filed them. Unless noted, the call rests on the fitted dose curve; in most records, active means well fitted inhibition curve with a large enough effect; inconclusive means small, poorly fitted or top-dose-only effect; inactive means flat fitted curve, though single readings scatter.

For `Cc1oc(=O)oc1CN1CCN(c2cc3c(cc2F)c(=O)c(C(=O)O)c2n3C(C)S2)CC1` (centres undefined), the Z-AUC is -0.572 (inactive) in assay [1], -0.35 in assay [1] (setting [4]) and -0.652 in [1] (measured here: PEO4 Z-AUC). Also, the results for the z-score in assay [2] (setting [5]), in [2] (setting [6]) and in assay [2] (setting [7]) were 0.77, 0.785 and 0.456, respectively. The Potency was 11.2 µM (active) in [3] (parasite line A); 8.91 µM (active) in assay [3] (parasite line B); 11.2 µM (active) in the assay on 3D7; 3.98 µM (active) in the assay with 7G8; 6.31 µM (active) in the assay with AA1029; 11.2 µM (active) in the assay on AS120. Further, the Potency in the assay with ATS189 is 8.91 µM (active); in the assay with ATS95 it was 12.6 µM (active); in the assay on C2A, 10 µM (active); in the assay on CP185 it was 10 µM (active); in the assay with CP191, 12.6 µM (active); with CP217, 11.2 µM (active). Besides, the Potency with CP237 was 10 µM (active).
For `O=C(O)c1cc(=O)[nH]c(=O)[nH]1`, the Z-AUC was 0.444 (inactive) in assay [1], -0.118 in assay [1] (setting [4]) and -0.128 in [1] (measured here: PEO4 Z-AUC). The z-score was 1.07 in [2] (setting [5]), 0.79 in assay [2] (setting [6]) and 1.38 in [2] (setting [7]). Further, the activity, negative = inhibition in [3] (setting [8]) is 24.2% (inactive); in [3] (setting [9]) it was 6.15% (inactive). The Potency result in the assay with 3D7, in the assay with AA1029, with AS120, in the assay on ATS189, in the assay with ATS95 and in the assay on C2A was “inactive” each time. The Potency entry in the assay with CP185, with CP191, in the assay with CP194, in the assay on CP201, in the assay with CP211 and in the assay with CP215 was “inactive” in each case. For the same compound, the Potency entry in the assay with CP217 and in the assay on CP237 was “inactive” throughout.
In the case of `NC(=O)c1cccnc1`, the Z-AUC in assay [1] was 1.48 (inactive); in assay [1] (setting [4]) it was 1.33; in assay [1] (measured here: PEO4 Z-AUC), 1.21. The z-score in assay [2] (setting [5]) was 0.739; in [2] (setting [6]) it was 0.417; in assay [2] (setting [7]) it was -0.282. Besides, the results for the activity, negative = inhibition in [3] (setting [8]) and in assay [3] (setting [9]) were 9.61% (inactive) and 2.45% (inactive), respectively. For the same compound, the Potency entry in the assay with 3D7, in the assay with 7G8, in the assay with AA1029, in the assay with AS120, in the assay on ATS189 and with ATS95 was “inactive” throughout. For the same compound, the Potency result with C2A, in the assay on CP185, with CP191, in the assay on CP192, in the assay with CP194 and with CP201 was “inactive” in each case. Besides, the Potency entry in the assay with CP203, in the assay with CP211, in the assay with CP215, in the assay on CP217 and with CP237 was “inactive” each time.
As to `CCn1cc(C(=O)O)c(=O)c2cc(F)c(N3CCN(C)CC3)cc21`, the figures for the Z-AUC in assay [1], in assay [1] (setting [4]) and in assay [1] (measured here: PEO4 Z-AUC) were 1.22 (inactive), 0.931 and 1.07, respectively. For the same compound, the z-score in assay [2] (setting [5]) is 0.77; in assay [2] (setting [6]) it was 0.298; in [2] (setting [7]) it was 0.753. The activity, negative = inhibition in [3] (setting [9]) is -21.5% (inactive). In addition, the Potency result in the assay on 3D7, in the assay on CP192, with CP194 and in the assay on CP201 was “inactive” in each case.
For the compound `Cc1cccc(N(C)C(=S)Oc2ccc3ccccc3c2)c1`, the Z-AUC was 0.688 (inactive) in assay [1], 0.339 in assay [1] (setting [4]) and 0.795 in [1] (measured here: PEO4 Z-AUC). In addition, the activity, negative = inhibition is -2.31% (inactive) in assay [3] (at 12.8 µM (top of the series), parasite line A) and 0.272% (inactive) in [3] (at 12.8 µM (top of the series), parasite line B). Besides, the Potency entry with 3D7, in the assay on 7G8, with AA1029, in the assay on AS120, with ATS189 and in the assay with ATS95 was “inactive” in each case. Also, the Potency result with C2A, with CP185, in the assay with CP191, in the assay with CP192, in the assay on CP194 and in the assay on CP201 was “inactive” each time. For the same compound, the Potency result in the assay with CP203, in the assay on CP211, with CP215, with CP217 and in the assay on CP237 was “inactive” throughout.
